JMJD2A Tudor inh: JMJD2A Tudor domain (human) inhibition | AID 504339 | Potency, µM (highest dose often 114 µM), without a hit: at the top dose activity change, negative = inhibition, usual class: inhibitors | 390,000 compounds, 4.4% hits | O75164 | AlphaScreen JMJD2A-Tudor / H3K4me3 peptide binding; also: % is scaled to controls: 0 for no effect and ±100 for the full control effect; nearly all actives have a fitted effect of over 50% in size
HP1b chromo inh: inhibitors of HP1-beta chromodomain binding to methylated histone tails. Potency, µM (top dose mostly 114 µM), for inactives: at the top dose activity change, negative = inhibition, actives largely listed as inhibitors. 390,000 compounds, 0.56% hits. AlphaScreen HP1-beta / biotin-H3K9me3 peptide binding. P83916. AID 540317; also: nearly all actives have a fitted effect of over 70% in size
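Compound inhibition of the preformed complex between 50 nM HP1-beta and 50 nM biotinylated H3K9me3 peptide was read by AlphaScreen. Buffer was PBS pH 7.4 with 0.01% Tween-20. Incubations ran 30 min at room temperature, with 10 ug/mL donor/acceptor beads.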
G9a inh: blocks human histone lysine methyltransferase G9a; Q96KQ7; G9a H3K9 monomethylation, AlphaScreen, 2 h; Potency, µM (highest dose often 102 µM), inactives show top-dose activity, negative = inhibition, most hits filed as inhibitors; 350,000 compounds, 8.8% hits; also: % is scaled to controls: 0 for no effect and ±100 for the full control effect; nearly all actives have a fitted effect of over 75% in size
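AlphaScreen read-out: biotin-H3K9 peptide (500 nM) methylation by 20 nM enzyme with 20 uM SAM, 2 h at room temperature after 15 min compound preincubation; anti-monomethyl H3K9 antibody plus donor/acceptor beads, 10 min dark.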
PLK1 PBD block: blocks phosphopeptide binding to human PLK1 polo-box domain | P53350 | Plk1 PBD binding of FITC phosphopeptide, fluorescence polarization | Potency, µM, for inactives: max response, negative = inhibition, most hits filed as inhibitors | 360,000 compounds, 2.8% hits; also: series mostly up to about 57 µM; % is scaled to controls: 0 for no effect and ±100 for the full control effect; nearly all actives have a fitted effect of over 65% in size
Sfp PPTase inh: blocks B. subtilis Sfp PPTase activity; Potency, µM, for the others: largest response in the series, negative = inhibition, usual class: inhibitors; Q9F4F7; 310,000 compounds, 3.5% hits; Biochemical Sfp PPTase activity, qHTS; AID 1490;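 also: the enzyme is Sfp with the accession as filed and its product quenches rhodamine fluorescence; 0% = enzyme reaction without inhibitor and -100% = no enzyme wells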
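With Hepes-Na pH 7.6 buffer containing 10 mM MgCl2, Sfp (15 nM) modified BHQ-2-YbbR (12.5 uM) using rhodamine-CoA (5 uM). Two reads 30 minutes apart at 525/598 nm yielded each well's rate.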
BAZ2B block: BAZ2B (human) inhibition | Q9UIF8 | AlphaScreen BAZ2B-H3K14Ac peptide displacement | Potency, µM (highest dose often 114 µM), inactives show top-dose activity change, negative = inhibition, hits mostly inhibitors | 360,000 compounds, 4.4% hits | AID 504333; also: % is scaled to controls: 0 for no effect and ±100 for the full control effect; nearly all actives have a fitted effect of over 60% in size
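BAZ2B (50 nM) with biotin-H3(5-23)K14Ac peptide (50 nM) in PBS pH 7.4, 0.01% Tween-20, preformed 30 min, then compound 30 min at room temperature; top concentration 110uM. AlphaScreen streptavidin donor/nickel chelate acceptor beads (10 ug/mL final), 20 min dark, signal read.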
Starred values were filed as active, the others as inactive; [ ] = another dose, or the depositor's remark. The list is not random: actives were taken first. Their share in the collection is about 12%. Calls follow the shape of the dose curve; as a rule, active = well fitted curve in the direction sought with a large enough effect; inconclusive = small, poorly fitted or top-dose-only effect, or another doubt; inactive = no such curve, though single readings can be large; an effect the other way counts as inactive or inconclusive. Potency is read from the fitted curve at half-maximal effect.

NC(=O)[C@@H]1CCNc2c(I)cc([N+](=O)[O-])cc2C(=O)N[C@@H](CCC(=O)O)C(=O)N[C@@H](CO)C(=O)N1 was read as JMJD2A Tudor inh -14%, HP1b chromo inh 31%, G9a inh 10µM*, PLK1 PBD block -17%, Sfp PPTase inh -28% and BAZ2B block -38%.
O=C(Nc1ccc2c(c1)oc1ccccc12)N1CCOCC1 was read as JMJD2A Tudor inh -7%, HP1b chromo inh 48%, G9a inh 6%, PLK1 PBD block -1%, Sfp PPTase inh 18% and BAZ2B block 4%.
Screening COCCn1c(=O)c(-c2cccs2)nc2cnc(N(C)C)nc21 returned G9a inh -2%[0.501 µM] and Sfp PPTase inh 21%.
`CN(C)c1ccc(-n2cccc2)cc1` gave JMJD2A Tudor inh 20µM*, HP1b chromo inh 22µM*, G9a inh 40µM*, PLK1 PBD block -9%, Sfp PPTase inh -3% and BAZ2B block 22µM*.
COc1ccc(C(c2nnnn2C(C)(C)C)N2CCN(c3nc4ccccc4s3)CC2)cc1OC (stereo not given) was read as JMJD2A Tudor inh 14%[11.4 µM], HP1b chromo inh -11%, G9a inh -41%, PLK1 PBD block -28%, Sfp PPTase inh 4% and BAZ2B block 79µM*.
CCc1ccccc1NC(=O)COc1ccc2c(=O)c(Oc3cc(C)ccc3C)coc2c1 was read as JMJD2A Tudor inh -15%, HP1b chromo inh 24%, G9a inh -19%, PLK1 PBD block -2%, Sfp PPTase inh 45µM* and BAZ2B block 4%.
`COC(=O)c1cc2oc3ccccc3c2n1Cc1nc(-c2cccc(C)c2)oc1C` gave JMJD2A Tudor inh -22%, HP1b chromo inh 4%, G9a inh -6%[59 µM] and BAZ2B block -13%.
Screening Cc1cc(C)c(NC(=O)CCCN2CCOCC2)c(C)c1 returned JMJD2A Tudor inh -17%, HP1b chromo inh 23%, G9a inh -8%[12.7 µM], PLK1 PBD block -3%, Sfp PPTase inh 20% and BAZ2B block -3%.
`COc1ccccc1NC(=O)COc1ccc(C(F)(F)F)cc1[N+](=O)[O-]` gave JMJD2A Tudor inh -22%[11.4 µM], HP1b chromo inh -11% and PLK1 PBD block 27µM*.
Screening Cc1ccc(NCc2ccccc2F)cc1 returned JMJD2A Tudor inh 0%, HP1b chromo inh 21%, G9a inh inconclusive, PLK1 PBD block 4%, Sfp PPTase inh -2% and BAZ2B block -35%.
`CC(C)(C)c1cn(-c2ccccc2)c(=S)[nH]1` gave JMJD2A Tudor inh 22µM*, HP1b chromo inh 13%, G9a inh 7.9µM*, PLK1 PBD block -13%, Sfp PPTase inh -18% and BAZ2B block inconclusive.
Screening COc1ccc(NC(C)=O)cc1NS(=O)(=O)c1cn(C)c(=O)n(C)c1=O returned JMJD2A Tudor inh -10%, HP1b chromo inh 45%, G9a inh -9%, PLK1 PBD block -8%, Sfp PPTase inh 14% and BAZ2B block 79µM*.
`COc1ccc(N2CCN(c3nc(Nc4ccc(F)cc4)nc(OC)n3)CC2)cc1` gave G9a inh 19%, Sfp PPTase inh 5% and BAZ2B block 11%.
Screening COc1cc(/C=N/n2cnnc2)ccc1OC(=O)c1cccnc1 returned JMJD2A Tudor inh inconclusive, HP1b chromo inh -7%, G9a inh 4%[12.7 µM], PLK1 PBD block 7.5µM*, Sfp PPTase inh 3% and BAZ2B block 10%.
`O=C(CN1CCN(C(=O)C2CCCO2)CC1)Nc1ccc(Cl)c(Cl)c1` (stereo not given) gave JMJD2A Tudor inh 9%, HP1b chromo inh 34%, G9a inh 79µM*, PLK1 PBD block 2%, Sfp PPTase inh 11% and BAZ2B block -7%.
For CCn1c(=O)c2sccc2n2c(CCC(=O)N3CCN(c4ccc(C(C)=O)cc4)CC3)nnc12 the results were JMJD2A Tudor inh -12%, HP1b chromo inh 29%, G9a inh -4%[59 µM] and BAZ2B block 1%.
O=C(COC(=O)c1ccccn1)NCc1ccc(Cl)cc1Cl was read as JMJD2A Tudor inh -23%, HP1b chromo inh 17%, G9a inh 28µM*, PLK1 PBD block -3% and BAZ2B block inconclusive.
For COc1ccc(C=O)cc1COc1ccc(NC(C)=O)cc1 the results were JMJD2A Tudor inh -23%.
Screening Cc1cc(N)c2ccccc2[n+]1CCCCCCCCCCCCCC[n+]1c(C)cc(N)c2ccccc21 returned G9a inh 0.4µM*.
For O=C(CN1C(=O)/C(=C/c2cccc(Br)c2)SC1=S)NCCCN1CCOCC1 the results were JMJD2A Tudor inh inconclusive, HP1b chromo inh inconclusive, PLK1 PBD block inconclusive, Sfp PPTase inh -21% and BAZ2B block inconclusive.
`O=C(CCCN1C(=O)/C(=C\c2cccs2)SC1=S)NNC(=O)c1ccncc1` gave JMJD2A Tudor inh 50µM*, HP1b chromo inh 23%, G9a inh -5%, PLK1 PBD block -13%, Sfp PPTase inh 19% and BAZ2B block inconclusive.
OCCCNc1ccccc1 was read as G9a inh 1%[12.7 µM] and Sfp PPTase inh 1%.
Screening NC(=O)C1CC2(NC(=O)NC2=O)c2cc(F)ccc2O1 (stereo not given) returned G9a inh -2%[12.7 µM] and Sfp PPTase inh 8%.
For Cn1c(=O)c(-c2cccc(C#N)c2)nc2cnc(Oc3ccccc3)nc21 the results were G9a inh -4%[0.501 µM] and Sfp PPTase inh -4%.
For CCC(=O)Nc1ccc(C(=O)COC(=O)CCN2C(=O)C3CC=CCC3C2=O)cc1 (stereo not given) the results were JMJD2A Tudor inh -23%, HP1b chromo inh -10%, G9a inh 50µM*, PLK1 PBD block -15% and BAZ2B block 13%.
CS(=O)(=O)NCCCCCCNS(C)(=O)=O was read as JMJD2A Tudor inh -8%[11.4 µM], HP1b chromo inh 40%, G9a inh 50µM*, PLK1 PBD block -25%, Sfp PPTase inh 6% and BAZ2B block 3%.
Screening O=c1[nH]c(CSc2nnc(Nc3ccccc3)s2)nc2ccccc12 returned JMJD2A Tudor inh inconclusive, HP1b chromo inh -6%, G9a inh -4%, PLK1 PBD block 27µM*, Sfp PPTase inh 2% and BAZ2B block -5%.

Screening results deposited in PubChem by National Center for Advancing Translational Sciences (NCATS).
